Our source for the AC50 and activity, negative = inhibition values is PubChem BioAssay AID1851 (National Center for Advancing Translational Sciences (NCATS), 2009).

The whole screen tested about 16,000 compounds, of which about 5,100 (32%) were called active. Roughly 25% stayed inconclusive and do not appear here. The list shows a part of the results. A number with no mark means an inactive call. Calls come from the whole dose curve; as a rule, active = well fitted curve in the direction sought with a large enough effect; inconclusive = small, poorly fitted or top-dose-only effect, or effect the other way; inactive = no such curve, though single readings can be large or run the other way.

Usually AC50 stands for the midpoint of the concentration-response curve, whichever way the signal moves.
% is set by controls: 0 for no effect and ±100 for the full control effect.

The target of the experiment is Cytochrome P450 3A4 (Homo sapiens) (UniProt P08684). Description: Cytochrome panel assay with activity outcomes. As to conditions: recombinant CYP, pro-luciferin dealkylation, luminescence, p450-cyp3a4; series mostly up to 57.1 µM.
Sequence of Cytochrome P450 3A4 (Homo sapiens) (P08684 whole entry, looked up): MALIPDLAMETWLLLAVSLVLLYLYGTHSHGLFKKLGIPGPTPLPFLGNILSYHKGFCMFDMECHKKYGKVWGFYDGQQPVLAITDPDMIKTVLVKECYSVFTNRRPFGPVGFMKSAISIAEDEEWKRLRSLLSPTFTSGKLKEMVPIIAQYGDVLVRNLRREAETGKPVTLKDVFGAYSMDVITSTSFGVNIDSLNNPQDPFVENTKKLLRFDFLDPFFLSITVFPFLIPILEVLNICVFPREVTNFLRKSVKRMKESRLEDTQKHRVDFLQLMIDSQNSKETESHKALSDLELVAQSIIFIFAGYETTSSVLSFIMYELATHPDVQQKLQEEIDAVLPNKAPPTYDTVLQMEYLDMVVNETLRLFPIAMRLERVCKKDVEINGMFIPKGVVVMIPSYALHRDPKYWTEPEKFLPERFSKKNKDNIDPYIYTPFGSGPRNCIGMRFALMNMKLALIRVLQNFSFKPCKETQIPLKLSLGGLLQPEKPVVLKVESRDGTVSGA
On to `N[C@H](CCC(=O)N[C@H](CSN=O)C(=O)NCC(=O)O)C(=O)O`, for which the AC50 result is “inactive”.

Take `C/C(=N/O)[C@@H]1C[C@H](CC(=O)O)C1(C)C`: the activity, negative = inhibition is -25.4% [at 11.4 µM].

Consider `CCOc1cc(C)c(S(=O)(=O)Nc2ccc3cn[nH]c3c2)cc1C`, for which the AC50 is 0.316 µM (active).

As for `COc1cccc(Nc2ncc3nc(-c4ccc(F)cc4)c(=O)n(CCC#N)c3n2)c1`, the AC50 was 3.16 µM (active).

Take `CCCCCCCCCCCCCCCC[N+](C)(C)CCN(Cc1ccc(OC)cc1)c1ncccn1`: the AC50 entry was “inactive”.

Take `Cc1ccc(C(C(=O)NCc2ccco2)N(C(=O)CNC(=O)c2cccs2)c2ccc(C)cc2)cc1` (centres undefined): the AC50 was 1.12 µM (active).

In the case of `O=C1c2ccccc2C(=O)N1CC(=O)N1c2ccccc2CCc2ccccc21`, the AC50 is 12.6 µM (active).

On to `Cc1cc(-c2c(C)[nH]n(-c3ccccc3)c2=O)n(-c2ccccc2)n1`, for which the activity, negative = inhibition is -9.49% [at 11.4 µM].

Regarding `Nc1nc(SCC(=O)Nc2ccccc2Sc2ccc(Cl)cc2)n[nH]1`, the AC50 was 0.708 µM (active).

Take `Cc1oc(-c2ccccc2Cl)nc1CSCC(=O)NC1CC1`: the AC50 is 4.47 µM (active).

On to `Brc1ccc(-c2csc(N3CCC(c4ccccc4)C3)n2)cc1` (centres undefined), for which the AC50 result was “inactive”.

Consider `O=c1nc(-c2ccccc2)n(-c2ccccc2)c2ncccc12`, for which the AC50 result is “inactive”.

With `Cc1sc2ncn(CC(=O)NCCCC(=O)N3CCN(c4ncccn4)CC3)c(=O)c2c1C`, the AC50 is 14.1 µM (active).

On to `CC(C)(CC(=O)N1CCN(c2ccc(Cl)cc2)CC1)CC1=NS(=O)(=O)c2ccccc2N1`, for which the AC50 was 2.51 µM (active).

Turning to `O=C(Nc1cccc(Br)c1)/C(=C\c1cccnc1)NC(=O)c1ccco1`, the AC50 was 0.501 µM (active).

For `CCCc1cc2c(n1CCc1ccc(Cl)cc1)C(C)C1CN(C(=O)c3ccccc3)C(C)(C(=O)OC)C21` (centres undefined), the AC50 is 5.01 µM (active).

`CCCOc1ccc(C(=O)NNC(=S)NC(=O)CC)cc1`: the activity, negative = inhibition was -8.65% [at 2.29 µM].

As to `CC(=O)c1c(N2CCC(C(N)=O)CC2)nc(=S)n(-c2ccccc2)c1C`, the activity, negative = inhibition was 28.2% [at 2.29 µM].

On to `COC(=O)C1CSC(C(=O)OC)N1C(=O)Nc1ccccc1` (centres undefined), for which the AC50 entry was “inactive”.

For `CCN=C(N)CSS(=O)(=O)O`, the activity, negative = inhibition was -8.49% [at 11.4 µM].

Consider `COc1cccc(N=c2oc3c(C)ncc(CO)c3cc2C(N)=O)c1`, for which the AC50 is 17.8 µM (active).

On to `O=C(NCc1n[nH]c(=S)n1-c1cccc(Cl)c1)c1ccc(S(=O)(=O)N2CCCC2)cc1`, for which the AC50 is 4.47 µM (active).

Consider `CN(C)CCC=C1c2ccccc2C=Cc2ccccc21`, for which the AC50 entry is “inactive”.

As to `C[C@H]1CN(CCO)CCN1c1ccccc1`, the activity, negative = inhibition was 14.2% [at 11.4 µM].

Consider `COc1ccc(C(NC(=O)c2ccc(-c3ccccc3)cc2)c2ccccc2)cc1` (centres undefined), for which the AC50 is 0.0355 µM (active).

`CC(=O)Nc1ccc(NC(=O)C/C(C)=N/NC(=O)C(=O)N2CCCC2)cc1`: the AC50 result is “inactive”.

As for `O=C(c1ccc([N+](=O)[O-])cc1)n1nc(-c2ccccc2)nc1NCc1ccccc1`, the activity, negative = inhibition was 13.6% [at 2.29 µM].

Consider `NS(=O)(=O)c1ccc(NCc2ccccc2OCc2ccccc2F)cc1`, for which the AC50 is 15.8 µM (active).

For the molecule `Cc1cccc(NC(=O)c2cc(N3C(=O)CCC3=O)ccc2Cl)n1`, the AC50 entry was “inactive”.

Regarding `Cc1cc(C)n(-c2nc3ccccc3c(=O)n2OCc2ccc(Cl)cc2)n1`, the AC50 is 14.1 µM (active).

Turning to `Cn1nccc1C(=O)Nc1ccc(Cl)cc1`, the AC50 entry was “inactive”.

On to `CCCCCCCC/C=C\CCCCCCCC(=O)N[C@@H](CO)Cc1ccc(O)cc1`, for which the AC50 was 10 µM (active).

Take `CCSc1nnc(-c2ccccc2NC(C)=O)c(=O)[nH]1`: the AC50 result was “inactive”.

For the molecule `C#CCCCO/N=C1/C[C@@H](O)[C@@H](O)[C@@H]2[C@@H]3C(=O)N(Cc4ccccc4)C(=O)[C@H]3CC[C@H]12`, the AC50 is 3.98 µM (active).

With `O=C(CN(c1ccccc1)S(=O)(=O)c1ccccc1)NCCSCc1ccco1`, the AC50 was 14.1 µM (active).

As for `Fc1ccccc1OCCCCSc1ncccn1`, the AC50 result is “inactive”.

On to `Cc1cc(C(=O)CSc2nnc(N)s2)c(C)n1CCc1ccc(F)cc1`, for which the AC50 is 0.316 µM (active).

Turning to `CCOC(=O)N/N=C1/C[C@@H](O)[C@@H](O)[C@@H]2[C@@H]3C(=O)N(C(C)(C)C)C(=O)[C@H]3CC[C@H]12`, the activity, negative = inhibition is -10.6% [at 11.4 µM].

For `COC(=O)[C@@H]1CC[C@H](C)[C@@H](c2ccc(C)cc2)N1C(=O)c1ccc(/C=N\OCC[C@@H]2C=C[C@H](OC(C)=O)[C@H](COC(C)=O)O2)cc1`, the activity, negative = inhibition is -18.2% [at 11.4 µM].

Regarding `Cc1ccc2nc(SCc3nc4c(cnn4-c4ccccc4)c(=O)[nH]3)[nH]c2c1`, the AC50 is 10 µM (active).

Regarding `CCCCOc1ccc(C(=O)NCc2ccco2)cc1`, the AC50 result was “inactive”.

For the molecule `O=C(c1ccco1)N1CCC2(CC1)CCN(c1ccccc1)CC2`, the AC50 result is “inactive”.

In the case of `CN(CC[C@@H](Oc1ccc(-c2ccccc2)cc1)c1ccc(F)cc1)CC(=O)O`, the AC50 result is “inactive”.

On to `COc1cnc(-c2ccccn2)nc1Oc1ccc(Cl)c2ccccc12`, for which the AC50 was 14.1 µM (active).

Regarding `Cc1ccc(COc2coc(CO)cc2=O)cc1`, the AC50 entry was “inactive”.

`CCN(CC)CCOc1ccc(/C(=C(\Cl)c2ccccc2)c2ccccc2)cc1`: the activity, negative = inhibition is -27.7% [at 25.6 µM].

With `Brc1ccc(-c2nnc(-c3ccccc3)c(N3CCSCC3)n2)cc1`, the AC50 entry is “inactive”.

As to `c1ccc2nc(C3=NCCN3)ccc2c1`, the AC50 result was “inactive”.

Turning to `COC(=O)Nc1nc2ccc(Sc3ccccc3)cc2[nH]1`, the AC50 entry was “inactive”.

On to `CC(=O)N1CCC2(CCCN(Cc3ccccc3)C2)CC1`, for which the AC50 result is “inactive”.

Regarding `O=C1CC[C@H](NC(=O)c2ccccc2)C(=O)N1`, the activity, negative = inhibition was -12.3% [at 11.4 µM].

In the case of `CCc1cccc2c(C=C(C#N)C#N)cn(CC(=O)N3CCCCC3)c12`, the AC50 entry was “inactive”.

Regarding `N#Cc1cccc(-c2nccc(NCc3cccs3)n2)c1`, the AC50 is 10 µM (active).

As for `O=C(/C=C/c1ccc2ccccc2c1)c1ccoc1`, the AC50 entry was “inactive”.

Take `CCOC(=O)N/N=C1/C[C@@H](O)[C@@H](O)[C@@H]2[C@@H]3C(=O)N(Cc4ccccc4)C(=O)[C@H]3CC[C@H]12`: the activity, negative = inhibition is -22% [at 11.4 µM].

As for `COC(=O)Cn1nc(-c2ccccc2)n(-c2ccccc2)c1=S`, the AC50 entry is “inactive”.

For `NC(N)=NC(=O)c1nc(Cl)c(N)nc1N`, the AC50 entry was “inactive”.

`COC(=O)N1CCC2(CCCN(C(=O)Nc3ccccc3)C2)CC1`: the AC50 entry is “inactive”.

Regarding `COc1ccccc1OC[C@H](O)COC(N)=O`, the activity, negative = inhibition was -11% [at 25.6 µM].

Consider `O=c1c(-c2ccc(F)cc2)nc2cnc(N3CCOCC3)nc2n1C[C@H]1CCCO1`, for which the AC50 result was “inactive”.

`Cc1ccc(C(CC(N)=O)c2ccco2)cc1` (centres undefined): the AC50 result is “inactive”.

As to `CC(CC(=O)Nc1ccc(Cl)c([N+](=O)[O-])c1)c1ccccc1` (centres undefined), the AC50 is 10 µM (active).

In the case of `O=c1ccc(NS(=O)(=O)c2ccc(Cl)cc2)cn1Cc1ccc(Cl)c(Cl)c1`, the AC50 was 5.62 µM (active).

`Cc1cccc(C(=O)N/N=C/c2ccc(OCC(=O)N3CCCCC3)cc2)c1`: the AC50 is 20 µM (active).

Consider `CCOC(=O)c1[nH]c(C(=O)O)c(CCN(CC)CC)c1C`, for which the AC50 result is “inactive”.

On to `COc1cccc(Nc2ncc3nc(-c4cccs4)c(=O)n(CCC#N)c3n2)c1`, for which the AC50 is 6.31 µM (active).

Take `COc1ccc(CC(=O)N2CCN(c3ccc(C4=NNC(=O)CC4C)cc3)CC2)cc1` (centres undefined): the activity, negative = inhibition was -9.27% [at 2.29 µM].

On to `COc1cc2c(C(=O)N3CCN(C)CC3)c(C)n(-c3ccccc3)c2cc1Br`, for which the AC50 is 1.12 µM (active).

For the molecule `O=C(NCc1ccccc1)c1cccc(COc2cccc(Cl)c2)c1`, the activity, negative = inhibition was -29.3% [at 11.4 µM].

As for `N#C[C@H]1CN[C@H](N)N[C@@H]1N`, the activity, negative = inhibition was -6.92% [at 11.4 µM].

With `N#Cc1ccccc1Sc1ccccc1N`, the AC50 is 17.8 µM (active).

Regarding `Cc1nnc(SCC(=O)Nc2nccs2)[nH]c1=O`, the AC50 entry is “inactive”.

Take `COc1cccc(Cn2c(=O)c(-c3ccccc3)nc3cnc(N4CCNCC4)nc32)c1`: the AC50 was 20 µM (active).

With `C[C@@](N)(C(=O)O)c1ccc(S(=O)(=O)O)cc1`, the AC50 entry was “inactive”.

In the case of `COC(=O)C/C=C\[C@@H](C)[C@@H](/C=N\O[C@@H](C)c1cn([C@H](CO)Cc2ccccc2)nn1)OC`, the AC50 is 3.98 µM (active).

As to `CN(C)c1ncc2nc(-c3ccc(Cl)cc3)c(=O)n(Cc3cccs3)c2n1`, the AC50 result is “inactive”.

`CCn1c(C)[n+](CCCS(=O)(=O)[O-])c2cc(Cl)c(Cl)cc21`: the AC50 result was “inactive”.

Take `Clc1ccc(SCc2cc(-c3ccccc3)no2)cc1`: the AC50 result was “inactive”.

On to `Cc1cccc(C(CC(=O)N2CCCC2)c2ccccc2)c1O` (centres undefined), for which the half-maximal activity concentration (AC50) was 2.51 µM (active).

Consider `Brc1ccc2cccnc2c1`, for which the AC50 result is “inactive”.

Take `COc1ccc(N2CCN(Cc3nc4c(c(=O)n(C)c(=O)n4C)n3CC(C)=O)CC2)cc1`: the AC50 result is “inactive”.

As to `O=C(c1csnn1)N1CCC2(CC1)CCN(c1ccccn1)CC2`, the AC50 result was “inactive”.

Consider `NC(N)=NC(N)=Nc1ccc(S(N)(=O)=O)cc1`, for which the activity, negative = inhibition is -13.3% [at 11.4 µM].

In the case of `Cc1cnc(CNc2cc(-c3ccccc3CN(C)C)ncn2)cn1`, the AC50 entry was “inactive”.

`Clc1ccc(Cc2nc(-c3cccnc3)no2)cc1`: the AC50 is 2.51 µM (active).

In the case of `Nc1ccc(S(=O)(=O)Nc2ccccn2)cc1`, the AC50 entry is “inactive”.

On to `COc1ccc(NC(=O)COC(=O)Cn2c(C)nc3ccccc32)cc1OC`, for which the activity, negative = inhibition was 8.93% [at 2.29 µM].

Consider `Cc1cc2c(c(=O)o1)[C@@H](O)[C@H]1O[C@@H]1C2=O`, for which the activity, negative = inhibition is -17.6% [at 11.4 µM].

On to `C=C1CCO[C@@]2([C@H](O)[C@@](C)(O)CO)NC(=O)[C@]1(O)NC2=O`, for which the activity, negative = inhibition is -2.69% [at 11.4 µM].

As to `Nc1c(-c2cccs2)cnn1-c1nc(-c2ccc(F)cc2)cs1`, the AC50 is 3.98 µM (active).

As to `C[Si](C)(c1ccc(C(=O)O)cc1)c1ccc(C(=O)O)cc1`, the activity, negative = inhibition is -6.28% [at 11.4 µM].

For the molecule `O=C(NCc1ccccn1)C1CC(c2ccc(Cl)c(Cl)c2)=NO1` (centres undefined), the concentration at half-maximal activity (AC50) is 25.1 µM (active).

Regarding `Nc1nc2c(ncn2COCCO)c(=O)[nH]1`, the AC50 entry was “inactive”.

In the case of `S=C(S)O[C@@H]1C[C@@H]2C[C@H]1[C@@H]1CCC[C@H]21`, the AC50 is 3.98 µM (active).
